The campaign covered roughly 350,000 compounds. About 31,000 (8.9%) were called active. Not shown: some 15% with an inconclusive outcome. Calls come from the whole dose curve; as a rule, active = well fitted inhibition curve with a large enough effect; inconclusive = small, poorly fitted or top-dose-only effect; inactive = no such curve, though single readings can be large or run the other way. What follows is part of a selection rich in actives, with near analogues and random picks from the rest.
biological target: Histone-lysine N-methyltransferase EHMT2 (Homo sapiens) (UniProt Q96KQ7); test: qHTS Assay for Inhibitors of Histone Lysine Methyltransferase G9a; settings: G9a H3K9 monomethylation, AlphaScreen, 2 h; series mostly up to 59 µM; activity, negative = inhibition: at the top concentration; note: nearly all actives have a fitted effect of over 75% in size
Outline: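 G9a (20 nM) was preincubated 15 min with compound, then reacted 2 h at room temperature with 500 nM biotin-H3K9 peptide and 20 µM SAM. Monomethyl-H3K9 detected by AlphaScreen using anti-H3K9me1 antibody.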
% is set by controls: 0 for no effect and ±100 for the full control effect; potency is the fitted concentration of half-maximal effect.

Chain of Histone-lysine N-methyltransferase EHMT2 (Homo sapiens) (Q96KQ7 913-1193 limits assumed): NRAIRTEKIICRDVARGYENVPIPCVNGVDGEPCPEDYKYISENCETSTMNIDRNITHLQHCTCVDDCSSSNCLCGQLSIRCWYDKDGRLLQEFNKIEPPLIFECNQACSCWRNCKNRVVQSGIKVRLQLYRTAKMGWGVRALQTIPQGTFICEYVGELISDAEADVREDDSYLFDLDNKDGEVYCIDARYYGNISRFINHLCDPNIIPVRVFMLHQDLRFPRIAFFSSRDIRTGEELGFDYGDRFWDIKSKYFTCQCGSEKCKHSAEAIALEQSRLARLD

SMILES | activity, negative = inhibition | Potency
COc1cc(OC)cc(C(=O)OCC(=O)Nc2ccc(F)cc2F)c1 | -3.36% [at 102 µM] (inactive) | 
Cc1cc2nc3n(c2cc1C)CC1CC(C(=O)NCCC(C)C)N(C)C31 (stereo not drawn) | 5.1% [at 12.7 µM] (inactive) | 
O=S(=O)(Nc1cc(S(=O)(=O)N2CCOCC2)ccc1N1CCCC1)c1cccs1 |  | 20 µM (active)
Cc1[nH]c2ccccc2c1C(c1ccccc1)c1cccs1 (stereo not drawn) | -1.34% (inactive) | 
COc1cccc(CN2CCNC(=O)C2CC(=O)N(C)CCc2ccccn2)c1 (stereo not drawn) |  | 44.7 µM (active)
COc1ccc(C)cc1NC(=O)CCS(=O)(=O)c1cccc2nonc12 | -1.53% [at 102 µM] (inactive) | 
O=C(c1cn(-c2ccccc2)nc1-c1cccnc1)N1CCCCC1 | 4.5% [at 102 µM] (inactive) | 
CCOc1cc(/C=C(\C#N)C(=O)Nc2ccccc2C)ccc1OCc1cc(=O)n2nc(CC)sc2n1 | -7.24% (inactive) | 
CCCCN(C(=O)CSCC(=O)Nc1ccc(OC)cc1)c1c(N)n(CCC)c(=O)[nH]c1=O | 19.8% [at 2.33 µM] (inactive) | 
CCNC(=S)Nc1ccc(OC(F)(F)F)cc1 | 13.3% [at 102 µM] (inactive) | 
Cc1ccc(OC(=O)CCC(=O)Nc2ccc(Br)cc2)cc1 | 4.61% (inactive) | 
CCOC(=O)N1CCN(Cc2nc3cc(NC(C)=O)ccc3n2C)CC1 | 18.2% [at 102 µM] (inactive) | 
CCO/C=C1\C(=O)N(c2ccc(OCC)cc2)C(=O)c2ccccc21 |  | 31.6 µM (active)
CC(=O)N1c2ccccc2CC1C(=O)N1CCN(c2ccc(F)cc2)CC1 (stereo not drawn) | 19.9% (inactive) | 
C=CCOc1ccc(/C=C2\SC(=S)N(CCC(=O)O)C2=O)cc1 | -6.64% (inactive) | 
CCOC(=O)c1cc(-c2ccccc2)n(CCC(=O)Nc2ccccc2CC)c1C |  | inactive
COC(=O)[C@H](Cc1ccccc1)NC(=O)[C@@H]1C[C@H]1[C@@H](NC(=O)OCc1ccccc1)c1ccccc1 | 4.81% [at 102 µM] (inactive) | 
COCC(C)NS(=O)(=O)c1ccc(N2CCCCS2(=O)=O)cc1 (stereo not drawn) | 7.99% (inactive) | 
O=C(O)c1ccc(NC(=O)c2ccc(COc3ccc(Cl)cc3)o2)cc1 | 2.31% [at 102 µM] (inactive) | 
Cc1ccc(N/C=C/C(=O)c2ccccc2)cc1C | -10.2% (inactive) | 
C=CCn1c(CSc2nc3ccccc3s2)nnc1SCC(=O)NCc1ccco1 |  | 44.7 µM (active)
O=C(Cc1ccccc1)Nc1ccc(C(=O)Nc2ccccc2C(=O)O)cc1 | 21.8% [at 102 µM] (inactive) | 
CCCCn1c(=O)c2oc3ccccc3c2n(CC(=O)Nc2ccccc2OC)c1=O | 6.86% (inactive) | 
CCOc1ccc(CCNC(=O)COC(=O)c2c(OC)cccc2OC)cc1OCC | -6.24% [at 2.33 µM] (inactive) | 
Cc1nn(CC(=O)O)c(=O)c2cc3cc(F)ccc3n12 | 38.6% (inactive) | 

SMILES | activity, negative = inhibition | Potency
C=CCNC(=S)/N=c1/ccccn1Cc1ccccc1 |  | 31.6 µM (active)
COc1ccc(NC(=O)c2cc([N+](=O)[O-])ccc2NC(=O)CNC2CCCCC2C)c(OC)c1 (stereo not drawn) | -24.2% [at 102 µM] (inactive) | 
O=C(Nc1ccon1)c1nc[nH]c1C(=O)NCc1ccccc1 | 4.11% [at 0.501 µM] (inactive) | 
CC(=O)N[C@@H](C)C(=O)N1CCC(n2nccc2NC(=O)CCCc2ccccc2)CC1 | 16.2% [at 102 µM] (inactive) | 
COC(=O)c1ccccc1NC(=O)Cn1c(=O)cc(C)c2c(C)nn(-c3cccc(Cl)c3C)c21 | 1.79% (inactive) | 
CC(=O)Oc1cccc(N2C(=O)CC(Nc3ccc(N4CCOCC4)cc3)C2=O)c1 (stereo not drawn) | -45.5% [at 12.7 µM] (inactive) | 
Cc1ccc(CC2(O)CCN(CCOc3ccc(O)cc3)CC2)cc1 | 31.1% (inactive) | 
CC(=O)c1ccc2c(c1)c1ccccc1n2CC(C)C | 85.8% [at 102 µM] (inactive) | 
COc1ccc(C(=O)CSc2nc(C)cc(C)n2)cc1[N+](=O)[O-] | 14.2% (inactive) | 
CCOc1ccc(CNC(=O)C2CCCN(S(=O)(=O)N(CC)c3ccc(OCC)cc3)C2)cc1 (stereo not drawn) | -17.3% (inactive) | 
Cc1nnc(NC(=O)CSc2nccn2-c2cccc(C)c2C)s1 |  | 50.1 µM (active)
Cc1ccc(CSCC(=O)N(C)CC(=O)Nc2cccc(F)c2)cc1 | 5.8% [at 102 µM] (inactive) | 
CCCCn1c(SCC(=O)NCCc2ccc(OC)c(OC)c2)nc2c1c(=O)n(C)c(=O)n2C | 3.47% (inactive) | 
CS(=O)(=O)c1ccc(-c2nnc(NC(=O)c3ccc4c(c3)OCCO4)o2)cc1 | 44.7% (inactive) | 
Cc1ccc(OCCC(=O)Nc2ccc(S(=O)(=O)Nc3nccs3)cc2)cc1 | 15% [at 12.7 µM] (inactive) | 
CN(Cc1ccccc1)Cc1ccccc1F |  | 8.91 µM (active)
CCOc1ccc2oc(C(=O)N(CC)CC(=O)Nc3ccc(NC(C)=O)cc3)c(C)c2c1 | -40.2% [at 12.7 µM] (inactive) | 
O=C(Nc1ccc2c(c1)OCCO2)C1CCCC1 | 2.92% [at 12.7 µM] (inactive) | 
O=C(Nc1ccccc1-c1ccccc1)c1ccccc1[N+](=O)[O-] | 6.77% [at 102 µM] (inactive) | 
CCCn1nc(C(=O)OCc2nc(N)nc(Nc3ccccc3C)n2)c2ccccc2c1=O | -4.37% [at 12.7 µM] (inactive) | 
CC(=O)N/N=C/c1cc2c(cc1[N+](=O)[O-])OCO2 | 1.79% [at 102 µM] (inactive) | 
Cn1c(SCc2ccc(F)cc2)nnc1-c1ccncc1 | 6.09% [at 102 µM] (inactive) | 
COc1cccc(N2CC(C(=O)NCc3n[nH]c(=O)c4ccccc34)CC2=O)c1 (stereo not drawn) | -7.83% [at 2.33 µM] (inactive) | 
O=C(NC(=O)N1CCOCC1)c1ccccc1 | -4.57% (inactive) | 
CCOc1ccc(OCC)c(NC(=O)c2cc(C)nc3c2c(C)nn3-c2cccc(Cl)c2C)c1 | -2.87% (inactive) | 

SMILES | activity, negative = inhibition | Potency
COc1ccc(CCNc2nc(-c3ccc(Cl)cc3)cc(C(F)(F)F)n2)cc1OC | 30.5% (inactive) | 
CCC(=O)Nc1cccc(-c2nc3cc(C)ccc3o2)c1 | 5.08% (inactive) | 
O=C(Cn1nc(C(F)(F)F)c2c1CCCC2)Nc1ccc(Cl)cc1 | 2.55% (inactive) | 
N#Cc1ccc(C(=O)OCC(=O)NC(=O)NC2CCCCC2)cc1 | 13.4% [at 2.33 µM] (inactive) | 
CCCn1c(O)c(CN2CCCC(C)C2)c(C)c(C#N)c1=O (stereo not drawn) |  | 14.1 µM (active)
CC(=O)N1CCCc2cc(S(=O)(=O)N3CCC(C(=O)NC4CCCCC4)CC3)ccc21 | 14.6% (inactive) | 
CCOC(=O)N1CCN(C(=O)c2n[nH]c(=O)c3ccccc23)CC1 | 8.06% [at 12.7 µM] (inactive) | 
COc1ccc(Cl)cc1NC(=O)COc1ccc2c(c1)OCO2 | 6.56% [at 12.7 µM] (inactive) | 
CSCCC(NS(=O)(=O)c1ccccc1F)C(=O)N1CC=C(c2ccccc2)CC1 (stereo not drawn) | -15.4% [at 102 µM] (inactive) | 
O=C(Cc1cc(=O)[nH][nH]1)N/N=C/c1ccccc1[N+](=O)[O-] | 9.5% [at 102 µM] (inactive) | 
CN(C(=O)COC(=O)Cn1cnc2c1c(=O)n(C)c(=O)n2C)C1(C#N)CCCCC1 | 24% [at 12.7 µM] (inactive) | 
O=S(=O)(Nc1ccc(-c2ccc(N3CCOCC3)nn2)cc1)c1cc(Cl)ccc1Cl | -28.8% [at 2.33 µM] (inactive) | 
COc1ccccc1N1CCN(S(=O)(=O)CCNC(=O)COc2ccc(F)cc2)CC1 | 5.42% (inactive) | 
Cc1cc(OC(=O)c2ccccc2)c([N+](=O)[O-])c(=O)[nH]1 | -32.9% [at 102 µM] (inactive) | 
CCOC(=O)c1ccc(NC(=O)CC2C(=O)N(c3ccccc3)C(=O)N2Cc2cccs2)cc1 (stereo not drawn) | 3.95% (inactive) | 
O=C(CSc1nc(=O)n(Cc2cccnc2)c2c1CCC2)Nc1ccc(F)cc1F | 11.7% (inactive) | 
O=S(=O)(NCCc1ccc(Cl)cc1)c1cccs1 | 41% [at 102 µM] (inactive) | 
CC(=O)Nc1ccc(S(=O)(=O)Nc2ccc(N3CCOCC3)c(F)c2)cc1 | -11.3% (inactive) | 
CN(Cc1cccc2ncccc12)C(=O)CC1C(=O)NCCN1Cc1ccc(F)cc1 (stereo not drawn) |  | 44.7 µM (active)
COc1cccc(NC(=O)c2ccccc2N(Cc2ccccc2)S(C)(=O)=O)c1 | 19.2% [at 0.501 µM] (inactive) | 
Cc1cc(C#N)c(SCC(N)=O)nc1-c1ccc(F)cc1 |  | 12.6 µM (active)
O=C(COC(=O)c1ncc(Cl)c(Cl)c1Cl)NNC(=O)c1ccccc1 | 5.49% [at 102 µM] (inactive) | 
Cc1cccc(C2c3[nH]c4ccccc4c3CCN2C(=O)c2cc(-c3cccn3C)n[nH]2)n1 (stereo not drawn) |  | 28.2 µM (active)
O=C(c1ccco1)n1nc(-c2ccc(Cl)cc2)nc1NCc1ccccc1 | -2.33% (inactive) | 
O=C(CN1CCN(S(=O)(=O)c2ccc(Cl)s2)CC1)N1CCCCC1 | 18.1% [at 2.33 µM] (inactive) | 

SMILES | activity, negative = inhibition | Potency
Cc1ccc(NC(=O)CCCn2c(=O)c3cccn3c3ccccc32)cc1Cl | -46.8% (inactive) | 
O=C(NCCS(=O)(=O)N1CCN(c2ccc(F)cc2)CC1)c1ccc2c(c1)OCO2 | -0.16% [at 102 µM] (inactive) | 
NS(=O)(=O)c1ccc(NC(=S)NC(=O)c2cccnc2)cc1 |  | 50.1 µM (active)
O=C(COC(=O)CCOc1ccccc1)Nc1cc(S(=O)(=O)N2CCCCC2)ccc1Cl | 4.58% [at 2.33 µM] (inactive) | 
COCCCC1CCN(C(=O)C2CCC(=O)N(C3CCCCCC3)C2)CC1 (stereo not drawn) | 11.5% [at 102 µM] (inactive) | 
CS(=O)(=O)c1ccc2nc(NC(=O)c3ccc(N4CCCC4=O)cc3)sc2c1 | 7.63% [at 102 µM] (inactive) | 
CS(=O)(=O)N(CC(=O)Nc1ccc(F)cc1F)c1cccc([N+](=O)[O-])c1 | 1.69% (inactive) | 
CC1CCC(NC(=O)C2c3ccccc3C(=O)N2Cc2ccc3c(c2)OCO3)CC1 (stereo not drawn) | 7.92% [at 102 µM] (inactive) | 
Cc1ccc(C(=O)c2c(NC(=O)c3ccccc3)sc(C)c2C)cc1 |  | 8.91 µM (active)
Oc1ccc(N=Cc2c(O)ccc3ccccc23)cc1 |  | 1 µM (active)
CCOC(=O)c1sc(NC(=O)CSc2nc(C)cc(C(F)(F)F)n2)c(C#N)c1C |  | 11.2 µM (active)
Cc1c(C2=CCN(S(=O)(=O)c3ccc(Cl)cc3)CC2)c2ccccc2n1C |  | 44.7 µM (active)
CCn1nc(C(=O)NNC(=O)C2CSC3(C)CCC(=O)N23)c2ccccc2c1=O (stereo not drawn) | 2.22% [at 12.7 µM] (inactive) | 
O=C(CN1C(=O)CCn2nc(-c3ccccc3)cc21)NCc1ccccc1 | -6.9% (inactive) | 
O=C(NCCCN1CCCCCC1)c1ccc(N2CCCC2=O)cc1 |  | 22.4 µM (active)
CN(CCc1ccccn1)C1CCCN(S(=O)(=O)c2ccccc2Cl)C1 (stereo not drawn) | -5.52% [at 102 µM] (inactive) | 
CCOC(=O)CNC(=O)/C(=C\c1ccc(F)cc1)NC(=O)c1ccccc1 | 24.9% [at 12.7 µM] (inactive) | 
CS(=O)(=O)c1ccc2c(c1)SC1=NC(=O)/C(=C/c3ccco3)C(=N)N12 |  | 50.1 µM (active)
COc1cccc(-c2nnc(SCC(=O)N3CCC(C)CC3)o2)c1 | 1.74% (inactive) | 
CC1(C)CC(=O)C=C(c2ccc3ncccc3c2)C1 | 6.31% [at 2.33 µM] (inactive) | 
Cc1ccc(Cl)cc1N1CCN(C(=O)C2CCC(CNS(=O)(=O)c3cccs3)CC2)CC1 (stereo not drawn) | -36.1% (inactive) | 
O=C(Nc1ccccc1)C1CCN(C(=O)c2ccc(Br)cc2)CC1 | -4.25% [at 102 µM] (inactive) | 
COc1ccc(CNC(=O)c2ccc(NC(=O)N3CC4CCCN4c4ccccc43)cc2)cc1 (stereo not drawn) |  | 7.08 µM (active)
